The record followed here is PubChem BioAssay (NCATS).

Inconclusive results are not listed. A number with no mark means an inactive call. Activity calls are given as the source filed them. Calls follow the shape of the dose curve; as a rule, active = well fitted inhibition curve with a large enough effect; inconclusive = small, poorly fitted or top-dose-only effect; inactive = flat fitted curve, though single readings scatter.

Experiment [1] can be described thus: qHTS profiling for inhibitors of Plasmodium falciparum proliferation (AID 504749). Also: nearly all actives have a fitted effect of over 60% in size.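 As to activity, negative = inhibition: 0% = DMSO vehicle and full inhibition = artemisinin control.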 The conditions noted are these: P. falciparum in erythrocytes, SYBR Green DNA, 72 h, at 28.7 µM (top of the series). In short, it runs like this:
(§1)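 Readout was DNA-dye fluorescence from lysed cultures, ex 485/em 535 nm. Parasitized red cells had grown 72 h with compound; data scaled between 0.29 uM artemisinin and DMSO wells and corrected using vehicle-only plates.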
(In qHTS, concentration-response curves come from the screen itself.)

The subject of another experiment is 3D7. The experiment is described as above. The conditions noted are these: P. falciparum in erythrocytes, SYBR Green DNA, 72 h; series mostly up to 28.7 µM. In short, it runs like this: as §1
The next experiment relates to 7G8. Described as above. The conditions noted are these: P. falciparum in erythrocytes, SYBR Green DNA, 72 h; series mostly up to 28.7 µM. In short, it runs like this:
as §1

In a further experiment the test system is AA1029. Described as above. The conditions noted are these: P. falciparum in erythrocytes, SYBR Green DNA, 72 h; series mostly up to 28.7 µM. Put shortly: as §1
Potency is read from the fitted curve at half-maximal effect.

For `CCC1C(=O)OCC1Cc1cncn1C` (configuration not stated), the activity, negative = inhibition in experiment [1] (parasite line A) was -3.99%; in experiment [1] (parasite line B) it was -7.08%. Besides, the Potency entry in the experiment with 3D7, in the experiment on 7G8 and in the experiment with AA1029 was “inactive” throughout.
As for `O=c1[nH]c2ccccc2n1CCCN1CCN(C(c2ccccc2)c2ccccc2)CC1`, the activity, negative = inhibition in experiment [1] (parasite line A) is -13.9%. In addition, the Potency with 7G8 is 7.08 µM (active).
Regarding `CCCCCCCCCCCC(=O)[O][Sn]([CH2]CCC)([CH2]CCC)[O]C(=O)CCCCCCCCCCC`, the activity, negative = inhibition was -9.86% in experiment [1] (parasite line A) and -5.91% in experiment [1] (parasite line B). Besides, the Potency result in the experiment with 3D7, in the experiment with 7G8 and with AA1029 was “inactive” throughout.
